Active and inactive are the calls of the source. The calls were made as follows: active = hit-call score of the fitted dose curve at least 0.9, where 1 is the maximum; inactive = score below 0.9.
How the values were obtained:
Conditions in all cases: mRNA level, 48 h; actives raise or lower the signal
[1] = read-out: Phosphatase and tensin (PTEN), PTEN (gene 5728); experiment: LTEA_HepaRG_PTEN: Life Technologies and Expression Analysis (LTEA) Assay for Phosphatase and tensin (PTEN) using HepaRG (AID 2283523)
Outline: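 Expression of PTEN is quantified in the human liver line HepaRG following two days of dosing (top concentration 100 uM, half-log dilutions, 0.5% DMSO). Values derive from bidirectional curve fitting relative to DMSO controls.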

[2] = read-out: solute carrier (SLC22A1), SLC22A1 (gene 6580); experiment: LTEA_HepaRG_SLC22A1: Life Technologies and Expression Analysis (LTEA) Assay for solute carrier (SLC22A1) using HepaRG (AID 2283524);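 as to AC50: differentiated human HepaRG liver cells in serum-free induction medium; TaqMan qRT-PCR normalized to ACTB GAPDH and POLR2A housekeeping genes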
Outline: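 Transcript induction or suppression of SLC22A1 in human HepaRG cultures is scored after 48 h chemical treatment, with DMSO (0.5%) as baseline for bidirectional fitting. Concentrations span eight half-log points topping at 100 uM.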

[3] = read-out: Pyruvate Dehydrogenase Kinase 4 (PDK4), PDK4 (gene 5166); experiment: LTEA_HepaRG_PDK4: Life Technologies and Expression Analysis (LTEA) Assay for Pyruvate Dehydrogenase Kinase 4 (PDK4) using HepaRG (AID 2283525)
Outline: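 Eight-point, half-log concentration series (max 100 uM, 0.5% DMSO) applied to differentiated HepaRG cells for 48 h in duplicate. Endpoint: PDK4 mRNA induction or repression by qRT-PCR against DMSO baseline.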

[4] = read-out: NAD(P)H dehydrogenase [quinone] 1 (NQO1), NQO1 (gene 1728); experiment: LTEA_HepaRG_NQO1: Life Technologies and Expression Analysis (LTEA) Assay for NAD(P)H dehydrogenase [quinone] 1 (NQO1) using HepaRG (AID 2283526)
Outline: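 qRT-PCR read-out (Fluidigm TaqMan), normalized to three housekeeping genes, after 48 h chemical exposure of HepaRG cells. Concentrations: eight points, top 100 uM, half-log steps, 0.5% DMSO vehicle. Gain or loss of signal fitted relative to DMSO.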

[5] = read-out: Nuclear factor erythroid 2-related factor 2 (Homo sapiens) (UniProt Q16236); experiment: LTEA_HepaRG_NFE2L2: Life Technologies and Expression Analysis (LTEA) Assay for Nuclear factor erythroid 2-related factor 2 (NFE2L2) Transcription Factor using HepaRG (AID 2283527)
Outline: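 Human liver HepaRG line treated in duplicate for 48 h with an eight-point series topping at 100 uM. Gene expression of NFE2L2 by qRT-PCR, bidirectionally fitted against the vehicle control.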

[6] = read-out: succinate dehydrogenase complex iron sulfur subunit B (SDHB), SDHB (gene 6390); experiment: LTEA_HepaRG_SDHB: Life Technologies and Expression Analysis (LTEA) Assay for succinate dehydrogenase complex iron sulfur subunit B (SDHB) using HepaRG (AID 2283528)
Outline: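 Readout is SDHB transcript level by qRT-PCR, normalised to three housekeeping genes and fitted bidirectionally against 0.5% DMSO vehicle. Human HepaRG cells were treated for 48 h at up to 100 uM.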

[7] = read-out: Signal transducer and activator of transcription 3 (Homo sapiens) (UniProt P40763); experiment: LTEA_HepaRG_STAT3: Life Technologies and Expression Analysis (LTEA) Assay for Signal transducer and activator of transcription (STAT3) using HepaRG (AID 2283529)
Outline: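 In this transcriptional endpoint, HepaRG cultures receive test chemicals at up to 100 uM for 48 h, tested in duplicate. STAT3 mRNA is normalized to ACTB, GAPDH and POLR2A.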

[8] = read-out: solute carrier (SLCO1B1), SLCO1B1 (gene 10599); experiment: LTEA_HepaRG_SLCO1B1: Life Technologies and Expression Analysis (LTEA) Assay for solute carrier (SLCO1B1) using HepaRG (AID 2283530)
Outline: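 Human HepaRG cultures treated for 48 h with an eight-concentration half-log series topping at 100 uM; SLCO1B1 measured by qRT-PCR and fitted bidirectionally relative to DMSO.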

[9] = read-out: sulfotransferase 2A1 (SULT2A1), SULT2A1 (gene 6822); experiment: LTEA_HepaRG_SULT2A1: Life Technologies and Expression Analysis (LTEA) Assay for sulfotransferase 2A1 (SULT2A1) using HepaRG (AID 2283531)
Outline: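 Gene-expression endpoint in a human liver cell line: SULT2A1 mRNA change after 48 h chemical treatment, curves fitted in both directions relative to 0.5% DMSO vehicle. Concentrations spanned eight half-log steps from 100 uM.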

[10] = read-out: Transforming Growth Factor (TGFA), TGFA (gene 7039); experiment: LTEA_HepaRG_TGFA: Life Technologies and Expression Analysis (LTEA) Assay for Transforming Growth Factor (TGFA) using HepaRG (AID 2283532)
Outline: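 Gene expression of TGFA was quantified by qRT-PCR after human HepaRG cells were treated for 48 h with test chemicals (eight concentrations, highest 100 uM, 0.5% DMSO). Activity in either direction was fitted relative to DMSO.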

Measured: AC50

Chain of Signal transducer and activator of transcription 3 (Homo sapiens) (P40763 whole entry, looked up): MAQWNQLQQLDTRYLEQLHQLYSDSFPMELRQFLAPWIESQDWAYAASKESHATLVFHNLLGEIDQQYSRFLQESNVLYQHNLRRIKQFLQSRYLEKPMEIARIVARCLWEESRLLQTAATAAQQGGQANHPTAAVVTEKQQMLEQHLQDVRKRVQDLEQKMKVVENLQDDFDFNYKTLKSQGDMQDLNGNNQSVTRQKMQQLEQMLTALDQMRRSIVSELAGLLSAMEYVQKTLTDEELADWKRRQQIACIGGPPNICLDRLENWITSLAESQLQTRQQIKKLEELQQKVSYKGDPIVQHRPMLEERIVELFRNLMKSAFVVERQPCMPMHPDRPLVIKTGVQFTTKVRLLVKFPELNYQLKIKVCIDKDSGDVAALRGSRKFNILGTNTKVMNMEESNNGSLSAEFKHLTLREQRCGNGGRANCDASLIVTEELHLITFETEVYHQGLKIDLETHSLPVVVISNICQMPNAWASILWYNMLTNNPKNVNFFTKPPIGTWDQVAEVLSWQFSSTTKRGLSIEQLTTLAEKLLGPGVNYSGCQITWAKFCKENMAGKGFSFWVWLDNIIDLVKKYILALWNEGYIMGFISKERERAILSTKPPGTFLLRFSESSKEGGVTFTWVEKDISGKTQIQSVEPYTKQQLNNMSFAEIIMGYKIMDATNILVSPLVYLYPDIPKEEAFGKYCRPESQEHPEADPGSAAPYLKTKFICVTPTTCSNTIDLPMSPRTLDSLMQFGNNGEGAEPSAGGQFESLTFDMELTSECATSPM
Chain of Nuclear factor erythroid 2-related factor 2 (Homo sapiens) (Q16236 whole entry, looked up): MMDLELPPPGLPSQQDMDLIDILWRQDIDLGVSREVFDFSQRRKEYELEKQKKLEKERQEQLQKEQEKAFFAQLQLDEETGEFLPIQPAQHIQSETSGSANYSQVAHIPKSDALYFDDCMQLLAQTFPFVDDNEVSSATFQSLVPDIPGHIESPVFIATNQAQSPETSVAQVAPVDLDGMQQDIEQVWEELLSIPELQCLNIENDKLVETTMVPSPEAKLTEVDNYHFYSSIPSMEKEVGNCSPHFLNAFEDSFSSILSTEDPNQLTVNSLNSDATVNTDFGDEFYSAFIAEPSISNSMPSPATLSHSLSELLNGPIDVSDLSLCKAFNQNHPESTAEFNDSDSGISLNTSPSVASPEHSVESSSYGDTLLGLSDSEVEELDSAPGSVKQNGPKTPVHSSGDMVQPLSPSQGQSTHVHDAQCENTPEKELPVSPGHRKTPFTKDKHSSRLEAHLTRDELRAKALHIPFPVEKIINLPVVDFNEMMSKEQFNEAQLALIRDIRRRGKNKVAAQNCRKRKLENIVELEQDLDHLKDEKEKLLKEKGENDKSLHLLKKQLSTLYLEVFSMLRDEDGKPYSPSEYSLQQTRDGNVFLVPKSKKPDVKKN

CC1(C(=O)Nc2ccc(O)c(Cl)c2Cl)CCCCC1
inactive: [1] | [2] | [3] | [4] | [5] | [6] | [7] | [8] | [9] | [10]

COc1cccc(C(=O)NN(C(=O)c2cc(C)cc(C)c2)C(C)(C)C)c1C
active: [3] 69.7 µM | [7] 5.4 µM | [9] 32.5 µM
inactive: [1] | [4] | [5] | [6] | [8] | [10]

CSC1=N[C@@](C)(c2ccccc2)C(=O)N1Nc1ccccc1
inactive: [1] | [4]
active: [2] 34.2 µM | [3] 12.7 µM | [5] 68.6 µM | [7] 9.92 µM | [8] 35.7 µM | [9] 34.9 µM | [10] 29.7 µM

C[N+]1(C)CCCCC1
inactive: [1] | [2] | [3] | [4] | [5] | [6] | [7] | [8] | [9] | [10]

CCOC(=O)CC(SP(=O)(OC)OC)C(=O)OCC (centres undefined)
inactive: [1] | [2] | [4] | [5] | [6] | [7] | [8] | [9] | [10]
active: [3] 22 µM

CC(COc1ccc(Oc2ccccc2)cc1)Oc1ccccn1 (centres undefined)
active: [2] 12.1 µM | [3] 25.4 µM
inactive: [1] | [4] | [5] | [6] | [7] | [8] | [9] | [10]

O=c1ccc(=O)[nH][nH]1
inactive: [1] | [2] | [3] | [4] | [5] | [6] | [7] | [8] | [9] | [10]

O=[N+]([O-])c1cc(C(F)(F)F)c(Cl)c([N+](=O)[O-])c1Nc1ncc(C(F)(F)F)cc1Cl
inactive: [4] | [5] | [6] | [7] | [10]
active: [1] 59.8 µM | [2] 17.8 µM | [3] 34 µM | [8] 23.4 µM | [9] 50 µM

CC[C@H](C)[C@H]1O[C@]2(C=C[C@@H]1C)C[C@@H]1C[C@@H](C/C=C(\C)[C@@H](O[C@H]3C[C@H](OC)[C@@H](O[C@H]4C[C@H](OC)[C@@H](NC)[C@H](C)O4)[C@H](C)O3)[C@@H](C)/C=C/C=C3\CO[C@@H]4[C@H](O)C(C)=C[C@@H](C(=O)O1)[C@]34O)O2
inactive: [5] | [6] | [10]
active: [1] 23.5 µM | [2] 23.8 µM | [3] 91.9 µM | [4] 31.7 µM | [7] 11.9 µM | [8] 19.9 µM | [9] 26.3 µM

FC(F)C(F)(F)OCC(Cn1cncn1)c1ccc(Cl)cc1Cl (centres undefined)
active: [2] 19.7 µM | [3] 12 µM | [5] 73.7 µM | [8] 70.4 µM | [9] 53.8 µM | [10] 62.2 µM
inactive: [1] | [4] | [6]

CCOP(=S)(OCC)SCCSCC
inactive: [1] | [2] | [3] | [4] | [5] | [6] | [8] | [9] | [10]

CSc1nnc(C(C)(C)C)c(=O)n1N
inactive: [1] | [2] | [3] | [4] | [5] | [6] | [7] | [8] | [9] | [10]

CON=C(C(=O)OC)c1ccccc1CON=C(C)c1cccc(C(F)(F)F)c1
active: [2] 50 µM
inactive: [1] | [3] | [4] | [5] | [6] | [7] | [8] | [9] | [10]

C#CC(C)(C)NC(=O)c1cc(Cl)cc(Cl)c1
inactive: [1] | [2] | [3] | [4] | [5] | [6] | [7] | [8] | [9] | [10]

CNC(=O)Oc1cccc2c1OC(C)(C)O2
inactive: [1] | [2] | [3] | [4] | [6] | [7] | [8] | [9] | [10]

Cc1cc(C2CC2)nc(Nc2ccccc2)n1
inactive: [1] | [3] | [4] | [5] | [6] | [7] | [8] | [9] | [10]
active: [2] 67.7 µM

CCc1cccc(CC)c1N(COC)C(=O)CCl
inactive: [1] | [2] | [4] | [5] | [6] | [7] | [8] | [9] | [10]
active: [3] 28.9 µM

CC1=NNC(=O)N(/N=C/c2cccnc2)C1
inactive: [1] | [2] | [3] | [4] | [5] | [6] | [7] | [8] | [9] | [10]

CCC(=O)Nc1ccc(Cl)c(Cl)c1
active: [2] 50 µM | [5] 32.2 µM
inactive: [1] | [3] | [4] | [6] | [7] | [8] | [9] | [10]

CNC(=O)ON=C(C)SC
inactive: [1] | [2] | [3] | [4] | [5] | [6] | [7] | [8] | [9] | [10]

CCOP(=O)(NC(C)C)Oc1ccc(SC)c(C)c1 (centres undefined)
inactive: [1] | [2] | [3] | [4] | [5] | [6] | [7] | [8] | [9] | [10]

CCOP(=S)(OCC)Oc1ccc([N+](=O)[O-])cc1
inactive: [1] | [2] | [3] | [4] | [5] | [6] | [7] | [8] | [9] | [10]

CCOP(=S)(OCC)Oc1cc(C)nc(C(C)C)n1
inactive: [1] | [2] | [3] | [4] | [5] | [6] | [7] | [8] | [9] | [10]

CCOP(=O)(SC(C)CC)N1CCSC1=O (centres undefined)
active: [3] 21.7 µM
inactive: [1] | [2] | [4] | [5] | [6] | [7] | [8] | [9] | [10]

C#CCC1=C(C)C(OC(=O)C2C(C=C(C)C)C2(C)C)CC1=O (centres undefined)
inactive: [1] | [4] | [5] | [7] | [8] | [9] | [10]
active: [2] 74.1 µM | [3] 9.87 µM | [6] 9.87 µM

COc1ccc(C(=CC(=O)N2CCOCC2)c2ccc(Cl)cc2)cc1OC
inactive: [1] | [2] | [3] | [4] | [5] | [6] | [7] | [8] | [9] | [10]

O=C(O)c1cc(Oc2ccc(C(F)(F)F)cc2Cl)ccc1[N+](=O)[O-]
active: [3] 42.1 µM | [9] 50 µM
inactive: [2] | [4] | [5] | [6] | [7] | [8] | [10]

CCOP(=O)(OCC)Oc1cc(C)nc(C(C)C)n1
inactive: [1] | [2] | [3] | [4] | [5] | [6] | [7] | [8] | [9] | [10]

CN(C)C(=O)Nc1cccc(C(F)(F)F)c1
inactive: [1] | [2] | [3] | [4] | [6] | [7] | [9] | [10]
active: [5] 50 µM | [8] 50 µM

CCC(=NOC/C=C/Cl)C1=C(O)CC(C2CCOCC2)CC1=O (centres undefined)
inactive: [1] | [2] | [3] | [4] | [5] | [6] | [7] | [8] | [9] | [10]

Source: PubChem BioAssay (EPA / NIEHS)
